# Test results as given in PubChem BioAssay (NCI).
# About 83,000 compounds went through this panel and 20% of them were active in at least one assay; those are over-represented in the sample as a whole.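 In brief: 96-well plates, 48 h treatment, single concentration, percent growth endpoint.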 A number with no mark means an inactive call. Calls of active or inactive are those of the source. How the source made its calls: active means growth percent below 10; inactive means the rest.
# Legend:
# Experiment in all cases: NCI-60 one-dose screen, 48 h (100 = growth as untreated, 0 = no growth, -100 = all killed)
# Settings in all cases: 10 µM unless noted
# HCT-15 colon = test system: HCT-15 colon
# HT29 colon = test system: HT29 colon
# SNB-75 CNS = test system: SNB-75 CNS
# SNB-19 CNS = test system: SNB-19 CNS
# U251 CNS = test system: U251 CNS
# PC-3 prostate = test system: PC-3 prostate
# SK-MEL-5 melanoma = test system: SK-MEL-5 melanoma
# UACC-62 melanoma = test system: UACC-62 melanoma
# LOX IMVI melanoma = test system: LOX IMVI melanoma
# SK-MEL-28 melanoma = test system: SK-MEL-28 melanoma
# SK-MEL-2 melanoma = test system: SK-MEL-2 melanoma
# EKVX NSCLC = test system: EKVX NSCLC
# SN12C renal = test system: SN12C renal
# UO-31 renal = test system: UO-31 renal
# TK-10 renal = test system: TK-10 renal
# ACHN renal = test system: ACHN renal
# CAKI-1 renal = test system: CAKI-1 renal
# CCRF-CEM leukemia = test system: CCRF-CEM leukemia
# MOLT-4 leukemia = test system: MOLT-4 leukemia
Structure (SMILES),growth (HCT-15 colon),growth (HT29 colon),growth (SNB-75 CNS),growth (SNB-19 CNS),growth (U251 CNS),growth (PC-3 prostate),growth (SK-MEL-5 melanoma),growth (UACC-62 melanoma),growth (LOX IMVI melanoma),growth (SK-MEL-28 melanoma),growth (SK-MEL-2 melanoma),growth (EKVX NSCLC),growth (SN12C renal),growth (UO-31 renal),growth (TK-10 renal),growth (ACHN renal),growth (CAKI-1 renal),growth (CCRF-CEM leukemia),growth (MOLT-4 leukemia)
Cc1nc(Nc2ccccn2)sc1C(=O)/C=C/c1ccc(Br)cc1,30.4%,25.9%,40.2%,69.2%,59.8%,56.3%,84.7%,61.5%,32.2%,99.6%,97.7%,60.4%,78.8%,49.7%,127%,75.2%,53.4%,31.1%,80%
O=C(NCCN1CCC(O)CC1)c1cc2c(o1)C(=O)c1ccccc1C2=O,-80.8% (active),-5.34% (active),-98.5% (active),-98.1% (active),-88.1% (active),-28.4% (active),-99.2% (active),-89.4% (active),-89.3% (active),-74.3% (active),-66.1% (active),-76.8% (active),-88.1% (active),-98.9% (active),-91.8% (active),-89.2% (active),-97.1% (active),2.16% (active),-4.13% (active)
N=C(N)c1ccc(-c2ccc(-c3ccc(Cl)cc3Cl)o2)cc1,-74.1% (active),-71.1% (active),19.7%,-1.88% (active),-59.4% (active),52.6%,72.5%,72.1%,-94.7% (active),46%,105%,58.5%,-78.3% (active),-83.8% (active),30.5%,-89% (active),17.3%,0.678% (active),-29.2% (active)
C[C@H]1[C@H](C)CC[C@]2(C(=O)N3CCN(C)CC3)CC[C@]3(C)C(=CC[C@@H]4[C@@]5(C)C/C(=C/c6cccnc6)C(=O)C(C)(C)[C@@H]5CC[C@]43C)[C@H]12,-79.8% (active),-79.3% (active),-9.56% (active),-95.9% (active),-96% (active),-79.6% (active),-97.6% (active),-74.7% (active),-97.1% (active),-85.7% (active),-82.6% (active),-81.5% (active),-95.3% (active),-92.5% (active),-97.4% (active),-94.4% (active),-42.5% (active),-51.7% (active),-51.9% (active)
COc1ccc(/C=C(\C#N)n2nnc3ccccc32)cc1,8.56% (active),11%,-31.7% (active),23%,17.6%,15.8%,6.7% (active),21.4%,2.08% (active),36.2%,38.5%,24.1%,18.9%,33.2%,44%,23%,25%,18.8%,18.7%
Cl.Fc1c[c-]c(-c2ccccn2)c(F)c1.[Pt].c1ccc([PH+](c2ccccc2)c2ccccc2[PH+](c2ccccc2)c2ccccc2)cc1,-83.8% (active),-63.3% (active),-98.3% (active),-94.9% (active),-87.8% (active),-86.6% (active),-97.2% (active),-85.6% (active),-92.6% (active),-94.5% (active),-82.1% (active),-94.8% (active),-81.3% (active),-98.8% (active),-87.2% (active),-100% (active),-90.5% (active),-43.6% (active),-28.3% (active)
CNC(=O)NCC1OC(n2cnc3c(NC(=O)Nc4ccccc4)ncnc32)C2OC(C)(C)OC12 (centres undefined),97.5%,98.5%,59.7%,85.3%,94.1%,71%,86.2%,91.5%,100%,91.7%,104%,102%,94.7%,73.7%,134%,105%,72.6%,95.4%,103%
COc1ccc(C(=O)/C=C/C23c4ccccc4C(c4ccccc42)C2C(=O)NC(=O)C23)cc1 (centres undefined),91.3%,97.3%,85%,92.6%,93.7%,102%,95.9%,90.6%,90.1%,108%,103%,87.5%,86.9%,72.6%,114%,95.4%,90.7%,89.8%,87.3%
N#C/C(=C\c1ccc(Br)cc1)n1nnc2cc(Cl)c(Cl)cc21,14%,9.9% (active),25.5%,47.7%,23.4%,33.5%,43.3%,46.7%,-9.55% (active),51.4%,33.9%,59.6%,35%,35.1%,59.6%,41%,21.9%,8.21% (active),6.13% (active)
CC(C)(C)c1ccc(C(=O)Nc2sc3c(c2C(N)=O)CCC(=O)C3)cc1,-29.3% (active),3.24% (active),-49.3% (active),15.2%,-43.8% (active),-5.7% (active),-81.2% (active),-36.7% (active),-55.1% (active),-14.9% (active),2.34% (active),5.58% (active),-1.37% (active),-99.6% (active),-33.9% (active),-98.6% (active),-74.9% (active),1.49% (active),4.19% (active)
CN1C(=O)CCC(N2C(=O)c3cccc(NCCOCCOCCNC(=O)c4cc5c(o4)C(=O)c4ccccc4C5=O)c3C2=O)C1=O (centres undefined),-79% (active),0.328% (active),-98.2% (active),1.34% (active),-5.25% (active),7.64% (active),-97% (active),-91% (active),-53.6% (active),-19.9% (active),6.39% (active),9.9% (active),-86.2% (active),-52.6% (active),32.4%,8.82% (active),-0.721% (active),18.4%,11.1%
N#Cc1c(N)n2c(nc1=Nc1ccc([N+](=O)[O-])cc1)sc1cc(Cl)ccc12,95.9%,99.2%,60.9%,95.7%,85.8%,81.8%,73%,53.1%,79.4%,106%,99.4%,84.3%,89.4%,75.2%,148%,90.7%,85.2%,83.6%,93.4%
CC(=[N-])N1CCC[C@@H](Nc2c3ccccc3nc3ccccc23)C1.[Cl][Pt].[NH-]CCC[NH-],48.2%,1.38% (active),3.22% (active),53.3%,44.3%,70.6%,-84.4% (active),-63.3% (active),27.9%,2.14% (active),52.4%,52.3%,5.71% (active),27.4%,1.35% (active),-22.2% (active),15.5%,35.4%,14.6%
CCn1c(Sc2nnc(NC(=O)CCN3CCCC3)s2)nc2c1c(=O)n(C)c(=O)n2C,104%,107%,97.8%,104%,95.3%,103%,104%,101%,99.9%,111%,108%,99.3%,96.8%,88.7%,104%,100%,94.6%,103%,108%
CCn1c(Sc2nnc(NC(C)=O)s2)nc2c1c(=O)n(C)c(=O)n2C,97.5%,104%,90%,96.8%,106%,91.9%,98.6%,93.3%,90%,101%,103%,88.3%,94%,83.5%,103%,95.5%,93.7%,112%,113%
CCCCN1CCN(c2ccc3nc(-c4ccc5nc(-c6cc(OC)c(OC)c(OC)c6)[nH]c5c4)[nH]c3c2)CC1,99.2%,56%,38.7%,71.9%,56.3%,57.4%,44.8%,39.5%,40.7%,66.3%,83.8%,106%,80.2%,79.8%,131%,86.8%,87.9%,25.1%,47%
